# Test results published in PubChem BioAssay AID1578 (Sanford-Burnham Center for Chemical Genomics, 2009).
# Among all 290,000 compounds or so, about 3,000 (1%) were called active. The sample as a whole holds a higher share of actives than the screen did. Unmarked numbers belong to inactive results. Cut-off read from the data, not from the text of the source: active = inhibition mostly above about 36% (no sharp cut-off); inactive = mostly below about 34%.
# Assay: inhibition of NOD1-driven NF-kB reporter – cell-based, luminescence, uHTS, primary screen (AID 1578);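 note: HEK-293T reporter cells stimulated with the NOD1 agonist gamma-tri-DAP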
# Conditions: NOD1-driven NF-kB luciferase reporter cells, at 4 µM, stronger effect = higher value
row,Compound,inhibition
1,O=C(NNC1=Nc2ccccc2SC1)c1ccccc1F,1.9%
2,Cc1cccc(NC(=S)N=Nc2c(O)[nH]c3ccccc23)c1,-18.3%
3,Cc1cccc(/C=C/C(=O)c2ccc(NC3=NCCCS3)cc2)c1,32.1%
4,CCCCCCCC(=O)N/N=C(\C)c1cccnc1,7.8%
5,CCOc1ccc(S(=O)(=O)Nc2cc(C)ccn2)c2ccccc12,5.2%
6,O=C(CSCc1ccc(Cl)cc1)Nc1ccccc1O,-40%
7,Cc1noc(C)c1S(=O)(=O)N1CCCC(C(=O)NCCc2ccccc2)C1 (stereo not given),-28.4%
8,C(=N\Nc1ccc2ccccc2n1)/c1ccc2c(c1)OCCO2,71.8% (active)
9,Cc1ccc(-c2nc(NCC3CCCO3)sc2C)cc1 (stereo not given),-53.2%
10,Cc1ccc(C(=O)NC(C(=O)Nc2ccccc2)c2ccccc2)cc1 (stereo not given),-3.5%
11,CCCCc1ccc(NC(=O)C(=O)NCCN2CCN(Cc3ccc([N+](=O)[O-])cc3)CC2)cc1,34.7% (active)
12,Cn1c(SCC(=O)NC2CCCCC2)nnc1-c1ccc(N)cc1,-10.1%
13,CN(C)/C(=N\S(=O)(=O)c1ccccc1)c1ccccc1,-32.6%
14,CCn1c(SCC(=O)NC2CCCCC2)nnc1-c1ccccn1,2.9%
15,COC(=O)C(Cc1ccccc1)NC(=O)CC(C)CC(=O)Nc1ccc(C)cc1 (stereo not given),-13.8%
16,Cc1c(C)c2c(OCC(=O)N3CCC(C(=O)O)CC3)cc3c(c2oc1=O)CCC(C)(C)O3,-8.2%
17,O=C(/C=C/c1ccccc1)c1ccccn1,-15.9%
18,Cc1c(CCC(C)C)c(=O)n2c([nH]c3ccccc32)c1C#N,91.2% (active)
19,CCOC(=O)C1=C(c2ccccc2)ON(C)C1c1ccccc1 (stereo not given),-0.8%
20,Cc1ccc(NC(=S)NNC(=O)c2c(Cl)c(C)nn2C)cc1,0%
21,CCCCn1c(-c2csc3ccccc23)n[nH]c1=S,5.2%
22,CCc1c(C)c(C#N)c2[nH]c3ccccc3n2c1=S,1.4%
23,Cc1ccsc1/C=N\NC(=O)Cn1nnc2ccccc21,-9.3%
24,COc1cc(SC)ccc1C(=O)Nc1nccs1,-52.4%

row,Compound,inhibition
1,CC1CCc2nc(NC(=O)Cc3cccs3)sc2C1 (stereo not given),-17.9%
2,OCCN1CCN(c2ncnc3sc(-c4ccccc4)cc23)CC1,-0.1%
3,COc1nc(Nc2ccccc2F)nc(OC)n1,-28.1%
4,COc1ccc(/C=N\n2nnc3ccccc32)cc1,42% (active)
5,CCN(CC)S(=O)(=O)c1ccc(OC)c(NC(=O)CSc2cc(C)ccc2C)c1,-19.1%
6,Cc1c(CCO)c(=O)n2c([nH]c3ccccc32)c1C#N,1.6%
7,CC(C)(C)c1nnc(N/N=C/c2cc(Br)ccc2O)n(N)c1=O,68.7% (active)
8,C/C(=N\NC(=O)c1ccccc1O)c1ccc(Br)s1,8.3%
9,CNC(=S)N/N=C/c1c(C)c(C(=O)c2ccc(F)cc2)n2ccccc12,0.6%
10,O=C(CN(C(=O)CNS(=O)(=O)c1ccccc1)c1ccc2c(c1)OCCO2)NC1CCCCC1,-17.9%
11,COc1ccc(C2C(C(=O)N3CCC(C)CC3)c3ccccc3C(=O)N2C)cc1 (stereo not given),-14.1%
12,COCCn1c(C)cc(/C=C2/NC(=O)N(c3ccc(Cl)cc3)C2=O)c1C,-49.9%
13,COc1ccc(NC(=O)C2CC(=O)OC2c2ccccc2)cc1 (stereo not given),-23.5%
14,CC(=O)NCc1ccc(-c2csc(N)n2)s1,1.1%
15,COc1cc(OC)cc(C(=O)Nn2cc(C(=O)Nc3ccccc3F)c3ccccc3c2=O)c1,-16.8%
16,c1ccc(-c2cc(-c3ccccc3)on2)cc1,-10%
17,O=C1NC(=O)/C(=C\c2ccc(O)cc2O)S1,-22.3%
18,N#CC(C#N)=c1ccc2c(c1)N1C3=C(CCCC3)CC3CCCCC31N=2 (stereo not given),7%
19,CC1CN(Cc2c(O)ccc3c(=O)c(-c4ccccc4)coc23)CC(C)O1 (stereo not given),-13.3%
20,Cc1cccc(C(=O)Oc2ccccc2C(=O)N2CCOCC2)c1,-8.5%
21,Cc1cccc(-c2oc3ccccc3c2C#CCCO)c1,-12.5%
22,O=C(c1ccco1)N1CCN(c2nc(C3CC3)nc3c2nnn3Cc2ccccc2Cl)CC1,44.4% (active)
23,O=C(Nc1ccc(-c2n[nH]c(=S)o2)cc1)c1ccccc1Cl,-4.7%
24,O=C1CCN(CCCc2ccccc2)CCN1[C@H](CO)Cc1ccccc1,-31.4%

row,Compound,inhibition
1,O=C(Cn1c(=O)[nH]c2ccccc2c1=O)Nc1cccnc1,-10.3%
2,CCN(C(=O)CSc1nncs1)c1c(N)n(Cc2ccccc2)c(=O)[nH]c1=O,4.6%
3,C=CC[n+]1c(-c2ccc(C)cc2)csc1Nc1c(C)n(C)n(-c2ccccc2)c1=O,8.4%
4,O=C(/C=C/c1ccc(OC(F)F)cc1)Nc1cccc(S(=O)(=O)NC2=NCCCCC2)c1,-43.6%
5,CC(=O)n1cc(Nc2ccc([N+](=O)[O-])cc2)c2ccccc21,-18%
6,Cc1cccc(-n2c(SCc3cc(=O)n4c(C)cccc4n3)nc3[nH]ncc3c2=O)c1,-6.2%
7,Cc1ccc(S(=O)(=O)Nc2nc3ccccc3nc2N2CCN(c3ccccc3F)CC2)cc1,5.2%
8,CCN(CC)S(=O)(=O)c1cc(C(=O)OCC(=O)c2ccc3c(c2)NC(=O)CO3)ccc1F,-21.3%
9,CC(C)(C)c1nc(CN2CCCCC2)cc(CN2CCCCC2)c1O,-2.5%
10,O=C(NCc1ccc(F)cc1)N1CCN(S(=O)(=O)c2ccccc2F)CC1,-20.3%
11,O=S(=O)(c1ccccc1)N1CCCc2ccccc21,8.6%
12,O=c1cc(C(Cl)(Cl)Cl)oc2c1ccc1ccccc12,82.3% (active)
13,CCC(c1nnnn1C(C)C)N1CCN(C2CCCC2)CC1 (stereo not given),-14%
14,CCN(CC)C(=O)c1sc(NC(=S)N2CCN(C(=O)C3CCCO3)CC2)c(C(=O)OC)c1C (stereo not given),2.3%
15,COc1ccc(-c2cn[nH]c2-c2ccc(OCc3ccc([N+](=O)[O-])cc3)cc2O)cc1OC,34.4%
16,Cc1cnc(NC(=O)c2sc3ccccc3c2Cl)s1,105% (active)
17,CCN1C=C(Cc2ccc(F)cc2)C2=C(C1)C(c1ccc(F)cc1)C(C#N)=C(N)O2 (stereo not given),21.1%
18,O=C(COC(=O)Cc1ccc(Cl)cc1)Nc1c(F)cccc1F,-44%
19,COc1ccccc1NC(=O)/C=C/c1ccc(OC)c(S(=O)(=O)N2CCOCC2)c1,-9.3%
20,CN(C)/C=C(\C=N\OCc1ccc(Cl)cc1Cl)C(=O)Nc1ccc(Cl)c(Cl)c1,95.7% (active)
21,O=C(C#Cc1cccc([N+](=O)[O-])c1)c1ccccc1,55.8%
22,S=c1sc2c(N3CCN(Cc4ccccc4)CC3)ncnc2n1-c1ccccc1,-6.8%
23,C=CCn1c(Sc2ncc([N+](=O)[O-])s2)n[nH]c1=O,30.1% (active)
24,COc1ccc(/C=C/C(=O)c2ccncc2)c2ccccc12,6.3%

row,Compound,inhibition
1,CCOC(=O)C1CCN(S(=O)(=O)c2ccc(C)c(C)c2)CC1,-13.2%
2,Cc1ccc2c(C)nc(Nc3nc(CSc4nc5ccccc5[nH]4)cc(=O)[nH]3)nc2c1,90.5% (active)
3,O=c1c2ccccc2cnn1-c1ccc(Cl)nn1,-19%
4,Cc1[nH]c(=S)c(C#N)c(-c2ccco2)c1C(=O)N(C)C,-29.8%
5,O=C1/C(=C/c2cccnc2)CCc2c1[nH]c1ccccc21,82% (active)
6,COc1cc(-c2noc(C)c2-c2ccc(N(C)C)nc2)cc(OC)c1OC,62% (active)
7,CCOc1cc(/C=N\Nc2ncc(F)c(N3CCOCC3)n2)ccc1Oc1nc(Cl)ncc1F,19.9%
8,COc1ccc(NC(=O)CN2CCN(c3c(C)cccc3C)CC2)cc1,-8.8%
9,Cc1csc(N/N=C/c2ccccn2)n1,8.7%
10,COc1ccc2oc(C(=O)NC(C)(C)C)c(C)c2c1,-42.6%
11,Cn1c(=O)c2nc(Cl)c(-c3ccccc3)nc2n(C)c1=O,-30.8%
12,O=C(CCCN1C(=O)S/C(=C/C=C/c2ccccc2)C1=O)Nc1ccc(C(=O)O)cc1,-38%
13,CC(=O)CSc1ncnc2sc3c(c12)CCC3,13.2%
14,COc1ccc(S(=O)(=O)NCCc2c(C)nn(C)c2Oc2ccccc2)cc1,-4.8%
15,Cn1c(=O)c2c(nc(N/N=C/c3ccc(OC(=O)c4ccco4)cc3)n2Cc2ccccc2)n(C)c1=O,26.6%
16,CCCCOc1ccc(CSc2nc(C)[nH]c2[N+](=O)[O-])cc1[N+](=O)[O-],39.8% (active)
17,COc1ccccc1C(=O)O/N=C(\N)c1ccccn1,-10%
18,COc1ccc(/C=C2\SC(=S)NC2=O)cc1OS(=O)(=O)c1ccc(NC(C)=O)cc1,2.1%
19,CCc1cc2c(=O)[nH]c(-c3ccncc3)nc2s1,29.8%
20,O=C(O)CCc1ccc(-c2ccc(Br)cc2)n1Cc1ccco1,-8.6%
21,Cn1c(=O)c(C(=O)CN2CCc3ccccc32)c(N)n(Cc2ccccc2)c1=O,-8.9%
22,CN(CC(=O)Nc1ccccc1Cl)C(=O)c1cc(=O)[nH]c2ccccc12,-12.4%
23,N#C/C(=C(/O)COC(=O)c1cccnc1Cl)c1nc2ccccc2[nH]1,-23.4%
